Bioassay records as filed in PubChem BioAssay.
This is a sample that favours compounds with a hit; in the whole collection about 6% have one here.
D1 antagonist: human D1 dopamine receptor antagonism; P21728; HEK293 TREx D1 cells, calcium flux, dopamine EC80; stronger effect = lower value; activity change, negative = inhibition, % at 10 µM; 360,000 compounds, 3.2% hits; in the data active = activity change below about -30%; note: % is set by controls: 0 for no effect and ±100 for the full control effect
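Inducible Hek293 Trex D1 cells (tetracycline, overnight, 30 C). Calcium dye 30–90 min RT. Antagonist mode: EC80 dopamine added after 180 s compound read.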
D3 antag: D3 dopamine receptor (human) antagonism; P35462; D3R cells, DiscoveRx beta-arrestin luminescence, antagonist mode; stronger effect = lower value; max response, negative = inhibition, %; 360,000 compounds, 2.5% hits; AID 652054; in the data active = max response below about -50%; note: % is set by controls: 0 for no effect and ±100 for the full control effect
Target sequence (P35462 whole entry, looked up): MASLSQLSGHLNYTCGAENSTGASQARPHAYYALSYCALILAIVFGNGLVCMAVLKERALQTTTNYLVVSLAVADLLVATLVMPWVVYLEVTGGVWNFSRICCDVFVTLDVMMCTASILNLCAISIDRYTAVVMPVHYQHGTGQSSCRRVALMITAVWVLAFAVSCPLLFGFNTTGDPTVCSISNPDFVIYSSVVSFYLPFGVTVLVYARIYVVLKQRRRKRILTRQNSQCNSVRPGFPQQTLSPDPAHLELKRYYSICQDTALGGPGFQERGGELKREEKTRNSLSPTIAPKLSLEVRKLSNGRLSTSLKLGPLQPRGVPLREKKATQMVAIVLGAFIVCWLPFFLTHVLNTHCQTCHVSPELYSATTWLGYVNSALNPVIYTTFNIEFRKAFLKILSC
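Cells plated overnight at 1500 cells/well, then exposed to library compounds with dopamine controls for 90 minutes at 37 degrees C. DiscoveRx reagent added for 30–60 minutes at room temperature; luminescence read, quantitative HTS format.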
D1 agonist: human D1 receptor agonism | HEK293 T-REx D1 cells, calcium flux, agonist mode | AID 504660 | P21728 | 360,000 compounds, 1% hits | activation, % at 2 µM; in the data active = activation above about 30%; note: 0% is about no effect
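Inducible HEK293 T-REx D1 cells, force-coupled to calcium signalling, were plated at 4000 cells/well with tetracycline and held overnight at 30 C. After no-wash calcium dye loading, compound-evoked calcium rise over 180 s flagged agonists.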
D1 potentiator: human D1 dopamine receptor positive modulation; AID 504651; 360,000 compounds, 0.036% hits; HEK293 TREx D1 cells, calcium flux, dopamine EC20 potentiation; potentiation, % at 10 µM; in the data active = potentiation above about 30%; note: 0% is about no effect
DRD3 agonist: agonists of human D3 dopamine receptor; D3R DiscoveRx beta-arrestin cells, luminescence, 90 min; 410,000 compounds, 0.58% hits; AID 652048; max activation, %; in the data active = max activation above about 30%; note: 0% is about no effect
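Agonist mode: compounds and dopamine controls were applied to plated cells for 90 min at 37 degrees C after an overnight attachment at 1500 cells/well. Luminescent read-out followed 30 - 60 minutes at room temperature with DiscoveRx detection reagent.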
The depositor's hits bear a star; u = inconclusive; x = not tested or not shown.

SMILES	D1 antagonist	D3 antag	D1 agonist	D1 potentiator	DRD3 agonist
Cc1c(CN2CCC(C(=O)Nc3cccc(-c4cccc(Cl)c4)c3)CC2)cnn1C	12.7	-18.7	1.8	-14.4	-3.5
COc1cccc(/C=C/C(=O)NNC(=O)c2ccncc2)c1OC	-38.6*	-8.3	100.1*	-2.5	-2.0
Cc1nc2ccc(S(=O)(=O)N(C)CC(=O)Nc3ccc(Br)c(C)c3)cc2s1	-40.3*	x	8.7	1.1	13.0
Cc1ccc(C)c(Cn2c3ccccc3c3cnn(CC(=O)NCCCN4CCOCC4)c(=O)c32)c1	-30.4*	-1.7	2.5	-4.3	-9.0
Cc1nn(-c2cc(N3CCCC3)ccc2[N+](=O)[O-])c(=O)c2ccccc12	-1.4	-59.1*	1.3	1.9	-0.6
C/C=C1\C(OC2OC(CO)C(O)C(O)C2O)OC=C(C(=O)OC)C1CC(=O)OCC1C(C)C(OC(=O)CC2C(C(=O)OC)=COC(OC3OC(CO)C(O)C(O)C3O)/C2=C\C)CC1C(CO)CO (stereo not drawn)	-31.2*	12.1	-1.5	-2.0	1.8
COc1cc(/C=C/C(=O)OCC(=O)NCCc2ccccc2)ccc1OC(F)F	-30.3*	5.1	14.2	-6.9	7.8
CCCc1ccc(OC(=O)CSc2nnc(-c3cccs3)o2)cc1	5.5	x	1.6	1.6	9.0
Cc1c(Nc2cc(Cl)c3nonc3c2[N+](=O)[O-])c(=O)n(-c2ccccc2)n1C	-11.8	-101.1*	0.6	-14.4	-21.2
COc1ccccc1OCCNC(=O)c1ccc(C)c(S(=O)(=O)N2CCOCC2)c1	-5.6	8.8	30.2*	-7.4	-0.4
CCOC(=O)N1CCc2c(sc3nc[nH]c(=O)c23)C1	-30.8*	-18.1	2.4	-1.6	10.8
COc1ccc(OCCN2CCN(C(=O)c3ccc(OC)c(OC)c3)CC2)cc1	-2.2	9.1	5.5	x	111.8*
CCCCOc1ccc(C(=O)NCCc2csc3nc(-c4ccccc4F)nn23)cc1	14.8	x	4.3	3.0	5.4
CCOC(=O)c1ccc(CC(=O)c2oc3cc(O)ccc3c2C)o1	0.4	19.7	3.3	-1.9	-3.6
Oc1ccc(C[C@@H]2CNCCN2CC2CCCCC2)cc1	5.8	-18.2	12.3	-0.5	9.2
COc1cccc(Cn2ccn(-c3ccc(F)cc3)c(=O)c2=O)c1	-0.5	x	3.7	3.1	2.3
COc1ccc(C(CCN2CCCCC2)c2c(OC)cc(OC)c3c(-c4ccccc4)cc(=O)oc23)cc1 (stereo not drawn)	-43.0*	u	55.5*	-9.9	-34.8
Cc1ccccc1C(=O)n1nc(-c2ccco2)nc1NCc1cccs1	6.1	x	0.7	1.6	7.3
COCCCN1C(=O)c2ccccc2CC1(C)C(=O)NC1CCCCC1 (stereo not drawn)	8.0	x	1.0	-0.7	1.0
COc1cccc(CNC(=O)C(=O)Nc2ccc3nc4n(c(=O)c3c2)CCCCC4)c1	-39.9*	x	-1.0	-1.4	0.1
OCc1cc(Br)ccc1OCc1nc2ccccc2s1	-1.1	6.4	8.7	-11.8	-0.7
O=C(O)c1ccc(N2C(=O)/C(=C/C=C/c3ccccc3)SC2=S)cc1	-6.2	2.2	3.4	-3.2	0.3
O=C(NCc1nnc(SCC(=O)N2CCC(Cc3ccccc3)CC2)o1)c1ccccc1F	-10.5	-19.6	33.3*	-0.8	1.5
CCOC(=O)Nc1ccc2nc3n(c(=O)c2c1)CCCCC3	3.0	10.0	4.6	3.1	-1.0
Cc1ccc(C(=O)NC(C#N)=C(Cl)Cl)cc1	-24.1	-61.1*	-1.0	-6.7	-7.5
SMILES	D1 antagonist	D3 antag	D1 agonist	D1 potentiator	DRD3 agonist
CCCCN(CCCC)S(=O)(=O)c1ccc(C(=O)Nc2nnc(COC)o2)cc1	0.4	-92.7*	0.9	5.8	-1.0
C=CCN(C(=O)Cn1nc(C)n2c(cc3cc(C)ccc32)c1=O)c1ccccc1	-8.2	0.0	1.9	-0.2	-2.0
CN1CCN(S(=O)(=O)c2ccc(NC(=O)c3ccccc3Cl)cc2)CC1	-32.6*	4.2	-0.5	-8.9	-2.8
C[n+]1ccc(/C=C/c2c[nH]c3ccc(F)cc23)cc1	-4.4	-14.7	56.1*	-6.0	-8.3
O=C(C1COc2ccccc2O1)N1CCN(c2nc3ccccc3s2)CC1 (stereo not drawn)	-62.1*	8.1	5.9	-7.6	4.4
O=C(c1ccc2c(c1)OCO2)C1CCCN(C2CCN(CCc3ccccc3)CC2)C1 (stereo not drawn)	-32.2*	-84.2*	16.0	-5.2	-26.4
COc1cccc(C(=O)Nc2ccc(Cl)c(-c3nc4ccccc4[nH]3)c2)c1	-5.5	x	9.7	-1.1	-5.7
Cc1ccc2oc(=O)c3cnn(CC(=O)N4CCN(c5ccc(F)cc5)CC4)c3c2c1	3.8	x	3.2	-2.4	6.2
O=C1C=CC(=O)N1c1ccccc1N1C(=O)C=CC1=O	x	-113.0*	x	x	-37.8
COc1ccc(-c2nnc(C3CCN(S(=O)(=O)c4cccc(Cl)c4)CC3)o2)cc1	-14.4	x	4.5	-3.6	2.6
CCOC(=O)c1[nH]c2ccc(OCC)cc2c1NC(=O)CN1CCCC(C)C1 (stereo not drawn)	-36.4*	19.1	3.0	-5.7	0.4
CC(=O)N1CCc2cc(CNS(=O)(=O)c3ccccc3C(F)(F)F)ccc21	1.7	x	5.4	-2.8	61.1*
Cc1cc(N2CCOCC2)nc(NCc2ccccc2)n1	-63.4*	23.0	45.1*	-6.4	-3.6
CCOC(=O)c1cc(-c2ccc(OC)cc2)n(CCC(=O)NC2CCC(C)CC2)c1C (stereo not drawn)	-2.4	x	-0.2	-4.3	-8.1
COCCNC(=O)c1c(N)n(-c2ccccc2)c2nc3ccccc3nc12	-1.1	24.7	3.2	8.9	0.5
O=c1cc(COc2ccccc2Cl)nc2scc(-c3ccccc3)n12	-10.3	x	4.4	-4.4	5.1
CCN(CCO)Cc1cn[nH]c1-c1ccc(C)c(C)c1	-3.0	-66.3*	2.2	-0.6	3.3
CCN(CC)C(=O)CC(c1ccc2c(c1)OCO2)c1c(OC)cc(OC)c2ccc(=O)oc12 (stereo not drawn)	-37.7*	-22.3	0.5	-6.1	8.7
CCCSc1oc(-c2cccs2)nc1S(=O)(=O)c1ccc(Cl)cc1	2.6	x	9.4	0.3	8.4
O=C(Nc1ccc(Cl)cc1)C(Cl)C(=O)c1ccccc1 (stereo not drawn)	1.8	-52.3*	8.5	4.5	-29.3
CCN1C(=O)[C@H]2[C@H]3CN=C(SCc4ccc(C)cc4)N3[C@@](Cc3ccccc3)(C(=O)OC)[C@H]2C1=O	x	-56.9*	x	x	-54.8
CN(C)c1cc2c(cc1NC(=O)c1ccc(F)cc1)n(C)c(=O)n2C	2.2	x	4.3	0.7	14.5
CCC(=O)N1CCc2cc(S(=O)(=O)NCCC(=O)N3CCN(c4cccc(C)c4)C(C)C3)ccc21 (stereo not drawn)	-40.1*	18.3	11.4	-7.2	0.9
Cc1ccc(NC(=O)NCCOCCn2c(=O)oc3ccccc32)c(C)c1	2.0	x	0.1	1.2	-11.5
O=[N+]([O-])c1cccc(CN2CCN(c3cccc4[nH]ccc34)CC2)c1	-14.1	-97.0*	7.6	-10.7	-6.0
Clc1cccc(N2CCN(Cc3ccc(Br)o3)CC2)c1	-2.2	-60.2*	1.1	-7.5	-26.8
